Bioassay records as filed in PubChem BioAssay.
A selection: hits, their analogues and other compounds. The true share with any hit is near 1.8%.
PTHR1 agonist – qHTS for PTHR1 Agonists: Primary Screen. Potency, µM (titrated, usually from 115 µM), hits mostly activators. HEK293 GP2 PTHR1 cells, GloSensor cAMP luminescence, 1 h. 410,000 compounds, 0.075% hits. Parathyroid hormone/parathyroid hormone-related peptide receptor (Homo sapiens), Q03431; also: nearly all actives have a fitted effect of over 55% in size
Target sequence (Q03431 whole entry, looked up): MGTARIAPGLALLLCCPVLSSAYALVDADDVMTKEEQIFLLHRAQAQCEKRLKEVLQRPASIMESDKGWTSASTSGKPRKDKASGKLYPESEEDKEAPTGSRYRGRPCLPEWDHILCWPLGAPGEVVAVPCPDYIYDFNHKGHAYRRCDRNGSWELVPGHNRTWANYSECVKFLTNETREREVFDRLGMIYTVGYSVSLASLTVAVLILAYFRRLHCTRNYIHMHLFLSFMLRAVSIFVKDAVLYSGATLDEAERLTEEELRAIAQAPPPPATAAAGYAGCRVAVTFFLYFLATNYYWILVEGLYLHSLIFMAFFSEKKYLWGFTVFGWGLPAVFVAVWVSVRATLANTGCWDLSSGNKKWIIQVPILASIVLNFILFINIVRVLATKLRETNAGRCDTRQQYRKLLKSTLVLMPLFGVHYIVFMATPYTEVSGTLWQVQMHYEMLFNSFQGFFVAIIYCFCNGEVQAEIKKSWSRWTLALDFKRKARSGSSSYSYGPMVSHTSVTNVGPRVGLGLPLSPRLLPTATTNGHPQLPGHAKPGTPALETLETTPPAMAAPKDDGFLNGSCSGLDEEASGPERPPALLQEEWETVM
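HEK-293-derived GP2 cells expressing PTHR1 and a GloSensor cAMP reporter, 3,000/well, plated overnight, given luciferin plus IBMX (each 0.5 mM as added) for 1 h at 37 °C, then compound for 1 h at 37 °C. Luminescence was read after 15 min at room temperature.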
TSHR antag – Antagonists of the Thyroid Stimulating Hormone Receptor: HTS campaign | Thyrotropin receptor (Homo sapiens), P16473 | TSHR-expressing cells, TSH-stimulated cAMP HTRF, 2 h; hits give low values | activity change, negative = inhibition, % at 11.5 µM | 330,000 compounds, 0.2% hits;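 active = activity change below a set negative limit, meaning inhibition stronger than a set level, cut at about -70% in these data; inconclusive = activity change between two set negative limits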
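Freshly harvested TSHR cells receive pin-tooled compound, then EC80 TSH at 4nM final. After 2 hours at 37 deg C, antibody in lysis buffer and cAMP-d2 are added; 30 minutes at ambient temperature precede the HTRF read.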
GLP1R cytotox – qHTS of GLP-1 Receptor Inverse Agonists: Cytotox Screen | 410,000 compounds, 0.13% hits | Potency, µM (series often up to 38.3 µM), hits mostly inhibitors | HEK293 cAMP-luciferase reporter cells, luminescence, 24 h;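 also: loss of luciferase light is scored as toxicity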
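1536-well qHTS counterscreen of the MLSMR; 200 cells/uL, 12 h pre-incubation, 23 nL cpd, 24 h at 37 deg C 5% CO2, luciferase detection reagent, 12 min RT, luminescence. Inhibition = undesired.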
GLP-1R agonist – qHTS of GLP-1 Receptor Agonists; HEK293 GLP-1R CRE-luciferase, luminescence, 4-6 h; cells express a hypersensitive GLP-1R form; Glucagon-like peptide 1 receptor (Homo sapiens), P43220; Potency, µM (titrated, usually from 45.6 µM), usual class: activators; 380,000 compounds, 0.007% hits; AID 624172, 2012
GLP-1R inv ag – qHTS of GLP-1 Receptor Inverse Agonists (Inhibition Mode); Glucagon-like peptide 1 receptor (Homo sapiens), P43220; HEK293 GLP-1R CRE-luciferase, luminescence, 24 h; GLP-1R form is constitutively active; Potency, µM (highest dose often 38.3 µM), hits mostly inhibitors; 410,000 compounds, 1.6% hits; also: nearly all actives have a fitted effect of over 55% in size
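Inverse agonism was detected as reduced cAMP-driven luciferase luminescence after 24 h compound treatment. The cells were HEK293 clones expressing constitutively active human GLP-1R with the reporter. Reporter-only and GPR119 cell lines served as counterscreen controls.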
Hits are given with their value; - = inactive; ? = inconclusive; . = no result given. Unless noted, calls follow the shape of the dose curve; as a rule, active = well fitted curve in the direction sought with a large enough effect; inconclusive = small, poorly fitted or top-dose-only effect, or another doubt; inactive = no such curve, though single readings can be large; an effect the other way counts as inactive or inconclusive.

SMILES | PTHR1 agonist | TSHR antag | GLP1R cytotox | GLP-1R agonist | GLP-1R inv ag
Cc1ccccc1OCC(=O)Nc1ccc2c(c1)Cc1ccccc1-2 | - | - | - | - | -
Cc1cccc(/C=N/Nc2ccc3ccccc3n2)c1 | - | - | ? | - | 10µM
C=C(C1=CCN(S(=O)C(C)(C)C)[C@H]1CCO)c1ccccc1 (some centres undefined) | - | . | - | - | 11.2µM
NCCCNCCCCNC(=O)C(O)NC(=O)CCCCCCN=C(N)N (centres undefined) | . | . | . | - | .
CCCCCCCCCCCCCCCCCCNC(=O)OC1CCN(C(=O)OC[C@H](COC(=O)N(Cc2cccc[n+]2CC)C(=O)c2ccccc2OC)OC)CC1 | . | . | . | - | .
COc1ccc(OC)c(NC(=S)N(CCc2c(C)[nH]c3ccc(C)cc23)Cc2cccs2)c1 | - | - | - | - | 11µM
CCc1ccc(-n2c(N3CCN(c4ccc(F)cc4)CC3)nc3ccccc3c2=O)cc1 | - | . | - | . | 11.2µM
CCCCCC(=O)N1C[C@H](n2cc(-c3ccc(F)cc3)nn2)[C@@H](O)C[C@@H]1c1ccc(Cl)cc1 | - | . | ? | - | 10µM
COCCCNCCCOc1ccc(Cl)cc1C(C)(C)C | - | - | ? | - | 5.6µM
COc1ccc(Cl)cc1NC(=O)Cn1nnc2sc(-c3ccccc3)cc2c1=O | - | . | - | . | -
Cc1ccc(NC2=C(N3CCOCC3)C(=O)c3ccccc3C2=O)cc1 | - | - | 10µM | - | -
C/C(=N\NC(=S)NC1CCCCC1)c1ccccc1 | - | - | ? | - | 5.6µM
O=C(CSc1nnc(Cc2cccs2)n1Cc1ccco1)Nc1ccc(Cl)cc1Cl | ? | - | - | - | ?
CCOC(=O)c1c(C)[nH]c(C)c1C(=O)CSc1nc2ccccc2c(=O)n1-c1ccc(CC)cc1 | - | - | - | - | 10µM
CCN1CCN(c2cc(C)c3cc(NC(=S)NCCN(C)C)ccc3n2)CC1 | - | - | ? | - | 3.55µM
COc1ccc(-c2cc3ccc(O)c(CN4CCCCC4C)c3oc2=O)cc1OC (centres undefined) | - | . | - | . | -
COc1ccccc1N1CCN(CCN(C(=O)C2CCCCC2)c2ccccn2)CC1 | - | - | - | - | -
O=C(C[C@H]1C[C@H](C(=O)N2CCCCC2)[C@@]2(CCc3ccccc3)c3[nH]c4cc(-c5ccco5)ccc4c3CCN2C1=O)NCc1ccco1 | - | - | - | - | 8.9µM
COc1ccc(Cl)cc1NC(=O)CN(C)C1CCCCC1 | - | - | - | - | ?
COc1ccc(/C=C(\C#N)C(=O)N2COCC2(C)C)cc1 | - | -75 | - | - | -
CCOc1ccc(N(CC(=O)Nc2cc(C)cc(C)c2)S(C)(=O)=O)cc1 | - | -73 | - | - | ?
CC(=O)[O][Al][O]C(C)=O | . | . | . | - | .
O=C1c2cccnc2C(=O)N1Cc1ccc(S(=O)(=O)N2CCN(c3ccc(Cl)cc3)CC2)cc1 | - | -135 | - | - | -
Cc1c(O)ccc2c(CN3CCN(C/C=C/c4ccccc4)CC3)cc(=O)oc12 | - | - | - | - | 3.5µM
Cc1cccc(Cn2c(C)c(CNC3CCCCC3)c(C(=O)O)c2C)c1 | - | . | - | . | -
SMILES | PTHR1 agonist | TSHR antag | GLP1R cytotox | GLP-1R agonist | GLP-1R inv ag
CCCCN(CCCC)/C(N)=N/c1nc(C)cc(C)n1 | - | - | ? | - | 4µM
Cc1ccc(NS(=O)(=O)c2ccc(OCC(=O)Nc3cccc([N+](=O)[O-])c3)c(C)c2)cc1 | - | - | - | - | 10µM
CN1CC[C@H](c2c(O)cc(O)c3c(=O)cc(-c4ccccc4Cl)oc23)[C@@H](O)C1 | . | . | . | - | .
Cc1nn2c(NCC(C)C)c3c(nc2c1-c1ccccc1)CCC3 | - | - | - | - | -
Nc1nc(N=Nc2ccc(O)cc2)cc(=O)[nH]1 | - | . | 10µM | - | -
CCC(=O)N1CCc2cc(CNC(=O)C(CC)c3ccccc3)ccc21 (centres undefined) | - | . | - | . | -
CCOc1cc(CNCCO)cc(Br)c1OCc1ccccc1 | - | - | - | - | 6.3µM
COc1ccnc(Oc2ccc(F)cc2)c1C(=O)N/C=N/OCc1c(Cl)cccc1Cl | - | - | - | - | 10µM
Cc1nc(-c2ccc(Cl)cc2)sc1CCNC(=O)C(=O)Nc1ccccc1C#N | - | . | - | . | -
Cc1ccc(NC(=S)N=Nc2c(O)n(C)c3ccc(S(=O)(=O)N4CCOCC4)cc23)cc1 | - | - | 0.63µM | - | -
O=C(N/N=C/c1ccco1)C1CC1c1ccccc1 (centres undefined) | - | - | - | - | -
Cc1ccc(OCCCC(=O)Nc2ccc(Cl)c(S(=O)(=O)N3CCOCC3)c2)cc1 | - | - | - | - | 11µM
Cc1ccc(S(=O)(=O)N(C)C)cc1NC(=O)Nc1ccccc1F | - | - | - | - | -
Cc1ccc(NC(=O)Cn2cc(C(=O)C3CCCCC3)c3ccccc32)c(C)c1 | - | . | - | . | ?
COc1ccc(-n2c(Cc3ccccc3)nnc2SCc2ccc([N+](=O)[O-])cc2)cc1 | - | - | - | - | ?
COc1ccc(Br)cc1C1C(C(=O)Nc2ccc(C)cc2C)=C(C)Nc2ncnn21 (centres undefined) | - | . | - | - | -
O=C(Nc1ccc(C(F)(F)F)cc1)c1cc(S(=O)(=O)NC2CCCCCC2)ccc1F | - | . | ? | . | ?
Cc1ccc(C2N(c3ccc(Cl)cc3)C(=O)N3CCCN23)cc1 (centres undefined) | - | - | - | - | 10µM
O=C(CCl)Nc1ccc(-c2ccccc2)cc1 | - | - | ? | - | 10µM
CC(C)(C)c1ccc(Cn2c(=O)cnc3ccccc32)cc1 | - | - | ? | - | 5µM
O=C(Nc1ccccc1Sc1ccccc1)c1ccc(F)cc1 | - | - | - | - | 5µM
O=C(CSc1nc2c([nH]c3ccccc32)c(=O)n1-c1ccccc1)N1CCCc2ccccc21 | ? | . | - | . | -
Cc1ccc(N2C(=O)CC(N(CCc3ccccc3)C(=S)Nc3ccc(N(C)C)cc3)C2=O)cc1 (centres undefined) | - | - | - | - | 4µM
Cc1ccc(NC2=Nc3ccccc3N3C2=Nc2c(c(C)nn2-c2ccccc2)C3c2ccc(O)c(O)c2)cc1 (centres undefined) | - | - | - | - | 11µM
